# According to PubChem BioAssay (NCATS):
# “And” between values parts separate entries of the source, which are not always exact repeats. Equal values may be shown once. Inconclusive results are not listed. A call without a number means that no potency is given here. The source made the active and inactive calls. Calls come from the whole dose curve; as a rule, active = well fitted curve in the direction sought with a large enough effect; inconclusive = small, poorly fitted or top-dose-only effect, or another doubt; inactive = no such curve, though single readings can be large; an effect the other way counts as inactive or inconclusive.
# Experiments:
# [1] = Viability qHTS for spleen associated tyrosine kinase inhibitor (SYKi) naive MV4-11 cells (AID 1963823); note: nearly all actives have a fitted effect of over 40% in size
# Outline: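 Viability of MV4-11 AML cells lacking prior SYK inhibitor exposure is scored by CellTiter-Glo luminescence following 72 hr compound incubation at 37 C, 5% CO2, seeded at 500 cells per well.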
# [2] = Cellular viability qHTS for adrenocortical cancer (ACC) cell line SW-13 (AID 1963989); conditions: SW-13 ACC cells viability, CellTiter-Glo, 48 h; activity (max response): hits give low values; note: nearly all actives have a fitted effect of over 65% in size;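 for activity (max response): cells grown in serum-free medium with ITS supplement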
# Outline: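 Viability was read as CellTiter-Glo luminescence after 48 h compound treatment (up to 46 uM final) of SW-13 cells grown serum-free; titration curves were fit with a four-parameter logistic model to give IC50 and efficacy.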
# [3] = Cellular viability qHTS for adrenocortical cancer (ACC) cell line NCI-H295R (AID 1963990); note: nearly all actives have a fitted effect of over 60% in size
# Outline: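 CellTiter-Glo ATP luminescence, read 48 h after compound addition, measured viability of NCI-H295R adrenocortical cells grown serum-free with ITS. Final concentrations spanned up to 46 uM. Data normalized to DMSO and doxorubicin, fitted for IC50 and maximal response.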
# Potency is the fitted concentration of half-maximal effect.
compound,measurement,setting,value
NC(=O)C1(N2CCCCC2)CCN(CCCN2c3ccccc3CCc3ccc(Cl)cc32)CC1,Potency,[1],8.41 µM (active)
same,Potency,[2],20.6 µM (active)
same,Potency,[3],2.91 µM (active)
COC(=O)[C@H]1[C@H]2C[C@@H]3c4[nH]c5cc(OC)ccc5c4CCN3C[C@H]2C[C@@H](OC(=O)COc2ccc(OC)cc2)[C@@H]1OC,Potency,[1],inactive
same,activity (max response),[2],-9.25% (inactive)
OCc1ccccc1O[C@@H]1O[C@H](CO)[C@@H](O)[C@H](O)[C@H]1O,Potency,[1],inactive
same,activity (max response),[2],-1.84% (inactive)
same,Potency,[3],inactive
CN1CCC[C@@H]1Cc1c[nH]c2ccc(CCS(=O)(=O)c3ccccc3)cc12,Potency,[1],inactive
same,activity (max response),[2],-0.887% (inactive)
same,Potency,[3],inactive
CCCC(CCC)(C(=O)OCC)C(=O)OCC,Potency,[1],inactive
same,activity (max response),[2],12.5% (inactive)
same,Potency,[3],inactive
COc1cc(C)nc(-n2nc(C)cc2OC)n1,Potency,[1],inactive
same,activity (max response),[2],11% (inactive)
CC(C(=O)O)c1ccc(/C=C2\CCCCC2=O)cc1 (stereo not drawn),Potency,[1],inactive
same,activity (max response),[2],8.31% (inactive)
same,Potency,[3],inactive
CN(C)CCCN1c2ccccc2Sc2ccc(Cl)cc21,Potency,[1],10.6 µM (active)
same,Potency,[2],14.6 µM (active)
same,Potency,[3],18.4 µM (active)
CSCC[C@H](NC(=O)[C@H](Cc1c[nH]c2ccccc12)NC(=O)CCNC(=O)OC(C)(C)C)C(=O)N[C@@H](CC(=O)O)C(=O)N[C@@H](Cc1ccccc1)C(N)=O,Potency,[1],inactive
same,activity (max response),[2],1.93% (inactive)
CN1[C@@H]2CC(OC(=O)[C@H](CO)c3ccccc3)C[C@H]1[C@@H]1O[C@@H]12 (stereo partly drawn),Potency,[1],inactive
same,activity (max response),[2],1.78% (inactive)
same,Potency,[3],inactive
O=C(O)COC(=O)Cc1ccccc1Nc1c(Cl)cccc1Cl,Potency,[1],inactive
same,activity (max response),[2],7.51% (inactive)
same,Potency,[3],inactive
O=C(NO)c1ccc(C2=Nc3ccccc3Oc3ccccc32)cc1,Potency,[1],3.32 µM (active)
same,Potency,[2],22.4 µM (active)
same,Potency,[3],5.01 µM (active)
CSC[C@H]1CN(Cc2c[nH]c3c(N)ncnc23)C[C@@H]1O,Potency,[1],inactive
same,activity (max response),[2],-14.7% (inactive)
same,Potency,[3],inactive
CC(N)C(=O)OC(C)(C)Cc1ccc(Cl)cc1 (stereo not drawn),Potency,[1],inactive
same,activity (max response),[2],12.9% (inactive)
same,Potency,[3],inactive
O=C(O)CN1C(=O)c2cccc3cccc(c23)C1=O,Potency,[1],inactive
same,activity (max response),[2],-3.53% (inactive)
same,Potency,[3],inactive
Cc1cc(=O)oc2cc(O[C@@H]3SC[C@@H](O)[C@H](O)[C@H]3O)ccc12,Potency,[1],inactive
same,activity (max response),[2],12.3% (inactive)
same,Potency,[3],inactive
CCc1c(-c2ccccc2C)nc2c(C#N)c[nH]n2c1=O,Potency,[1],inactive
same,activity (max response),[2],6.89% (inactive) and 1.74% (inactive)
same,Potency,[3],inactive
Cc1ncc(CO)c(CO)c1O,Potency,[1],3.76 µM (active)
same,activity (max response),[2],1.35% (inactive)
same,Potency,[3],inactive
CN1CCN(C(=O)[C@H]2[C@@H](C(=O)O)[C@H]3CC[C@@H]2O3)CC1,viability (% of control),[1],78.3% [at 9.25 µM] (inactive)
same,activity (max response),[2],-7.83% (inactive)
same,"activity change, negative = viability loss",[3],2.26% [at 9.17 µM] (inactive)
CCCCCCCCCCCCSCCOCCO,Potency,[1],inactive
same,activity (max response),[2],-3.34% (inactive)
same,Potency,[3],inactive
CC(=O)Nc1ccc(OC(=O)c2ccccc2OC(C)=O)cc1,Potency,[1],inactive
same,activity (max response),[2],8.82% (inactive)
same,Potency,[3],inactive
[2H]c1nc(C)nc([2H])c1-c1cc(NC[C@@H](C)c2cccc3c(C(=O)NC)ccnc23)ncn1,Potency,[1],inactive
same,activity (max response),[2],14.2% (inactive)
same,Potency,[3],inactive
CCOC(=O)c1cc(=O)c2c(OCC(COc3cccc4oc(C(=O)OCC)cc(=O)c34)OC(=O)[C@@H](N)CCCCN)cccc2o1,Potency,[1],inactive
same,activity (max response),[2],4.59% (inactive)
same,Potency,[3],inactive
CCOC(=O)[C@H](CCc1ccccc1)N[C@@H](C)C(=O)N1Cc2cc(OC)c(OC)cc2C[C@H]1C(=O)O,Potency,[1],inactive
same,activity (max response),[2],2.85% (inactive)
same,Potency,[3],inactive
CCC(=C/[C@H](C)C/C=C/C(C)=C/[C@@H](C)C(=O)[C@@H](C)[C@H](O)[C@@H](C)C/C(C)=C/C(=O)O)/C=C/[C@@H]1OC(=O)C=C[C@@H]1C,Potency,[1],0.0019 µM (active)
same,Potency,[2],0.0251 µM (active)
same,Potency,[3],0.01 µM (active)
CCN1CCC[C@H]1CNC(=O)c1c(OC)ccc(Br)c1OC,Potency,[1],6.68 µM (active)
same,activity (max response),[2],-0.795% (inactive)
same,Potency,[3],inactive
COc1ccc(C(=O)C2CCN(CC(=O)N(Cc3nc4c(c(=O)[nH]3)COCC4)CC3CC3)CC2)cc1,Potency,[1],inactive
same,activity (max response),[2],0.295% (inactive)
same,Potency,[3],inactive
